The subject of the assay is Plasmodium falciparum. The experiment in a line: Calibr Malaria Delayed Death Assay SOP. In kind it is functional, organism-based. The following applies: concentration 4.99e-06 (unit not given; other assays of the set use mol/L). On the set-up: scale not given: in the data most compounds retested in dose-response had high values.

From ChEMBL document CHEMBL3988442, “University of Dundee, Small-Polar-MMV Screening Library” (2021) come the findings set out here.

Several values for one entry are separate records, joined by “and”; a condition that tells them apart may be missing. Equal entries are not always repeated. The whole screen tested about 38,000 compounds, of which about 1,200 (3.2%) showed an effect of 50% or more. The median lay at about -58%. The full list was thinned out, with strong results kept by preference.

`Cc1nc(CNC(=O)NCC(O)c2ccc(F)c(F)c2)cs1` (configuration not stated): the “Percent Effect” value was -178.5%. With `C[C@]1(O)CN(Cc2ncc[nH]2)CC[C@@H]1Oc1cccc(F)c1`, the “Percent Effect” value was -12.82%.

Take `CC1=C(CCN2CC[C@@H](N3CCC(O)CC3)[C@H](O)C2)C(C)(C)CCC1`: the “Percent Effect” value is recorded as -51.59%.

With `CC1=Nc2c(c(=O)[nH]n2C2CCCC2)C(c2cccnc2)S1` (configuration not stated), the “Percent Effect” value (4.99 µM) is -22.61% and -27.75%.

For the compound `COc1cccc(CN2CC[C@H](c3nnc(C)o3)C2)c1`, the “Percent Effect” value amounted to -103.2%. On to `CC(C)c1nn(C)c(Cl)c1CNCC(=O)N1CCN(C)CC1.Cl`, for which the “Percent Effect” value is -109.8%. Still for that read-out and setting: to `CCNc1ncc2c(n1)CN(c1ccc(OC(F)(F)F)cc1)C2=O` belongs 14.47%. On the same count and under the same terms, in the case of `CCNc1ncc2c(n1)CN(c1ccc(C)c(C)c1)C2=O` it was -153.3%. Same read-out and setting: in the case of `Clc1cccc(N2CCC(NCc3cc[nH]n3)C2)c1` (configuration not stated) it was -43.41%; in that of `CCCS(=O)(=O)N1CCN(C(C)(C)CO)CC1`, -101.2%.

As for `COc1ccc(C[C@H]2CN(C(=O)c3cscn3)CC[C@@H]2OC)cc1`, the “Percent Effect” value is on record as -91.5%. Same read-out and setting: in the case of `Cn1nc(CN2CCC(c3ccncc3)CC2)c2c(Cl)cccc21` it was -16.19%; in that of `Cc1nc2c(c(NCc3cc4ccccc4s3)n1)CCNCC2`, 89.06%. Consider `COCCn1cc(CC(=O)Nc2nc[nH]n2)c2ccccc21`, for which the “Percent Effect” value was -106.6%.

Turning to `Cc1ccc(CN2CCC3(CCN(Cc4ccncc4)CC3)CC2)cc1`, the “Percent Effect” value came out at 77.61%. Still for that read-out and setting: to `CCOCC1CN(Cc2ccc(OC)cc2)Cc2nn(CC3CC3)cc21.O=C(O)C(F)(F)F` (configuration not stated) belongs -47.96%. For the compound `FC(F)(F)CCc1ccnc(N[C@H]2CC[C@H](n3cnnc3)CC2)n1`, the “Percent Effect” value is -55.01%. Same read-out and setting: in the case of `CC(C)N(C)Cc1cnc2n1CCN(C(=O)Cc1ccccn1)C2.O=C(O)C(F)(F)F.O=C(O)C(F)(F)F` it was -6.542%. With `Fc1cnc(N2CCCC3(CCN(Cc4nccs4)C3)C2)nc1` (configuration not stated), the “Percent Effect” value was 21.75%.

For the compound `CC(C)c1nnc2n1CC(CNCc1cccnc1)CC2` (configuration not stated), the “Percent Effect” value is -95.11%.

Take `Cc1cnn(CCNCc2nccn2Cc2ccccc2)c1`: the “Percent Effect” value amounted to 81.96%.

For the compound `Fc1ccccc1C1NCCc2cc3c(cc21)OCCO3` (configuration not stated), the “Percent Effect” value is recorded as -25.34%. Same read-out and setting: in the case of `COc1c[nH]c(C(=O)Nc2nc(C)cs2)cc1=O` it was -242.4%; in that of `CCC[C@@H]1CN(C(=O)c2conc2-c2ccccc2)C[C@H]1N(C)C`, 50.45%; in that of `COc1cccc(CNCc2cccc(Cl)c2)c1O`, 84.59%.

`Cc1nc2c(c(N(C)CC3Cc4ccccc4CN3C)n1)CCNCC2` (configuration not stated): the “Percent Effect” value is 41.97%. On to `Cc1noc(CN2CCCC(Cn3nc(C)nc3C)C2)n1` (configuration not stated), for which the “Percent Effect” value is given as -86.57%. Still for that read-out and setting: in the case of `Cc1cc(C(C)(O)CNC(=O)CCOCC(C)C)c(C)o1` (configuration not stated) it was -34.27%; in that of `CC(=O)Nc1cccc2c1ccn2CC(=O)Nc1n[nH]c(CC(C)C)n1`, -107.2%; in that of `CCn1cnc2c(cnn2-c2cccc(C)c2C)c1=O`, -109.7%. Still for that read-out and setting: to `Cc1ccc2nc(C3CCCN3C(=O)c3cc(=O)[nH]c(=O)[nH]3)[nH]c2c1` (configuration not stated) belongs -24.73%; to `NCC1Cc2cc(-c3cncc(C(=O)N4CCCCC4)n3)cc(F)c2O1` (configuration not stated), 51.14%.

With `Cc1cnn(C2CCCN(C(=O)c3ccc(-n4ccnc4)cc3)C2)c1` (configuration not stated), the “Percent Effect” value is given as -131.1%. The same measure, in the same setting: in the case of `N[C@H]1CC[C@@H](Nc2nccc(CCC(F)(F)F)n2)CC1` it was 50.03%; in that of `O=C(N1CCc2ccccc2CC1)C1(O)Cc2ccccc2C1`, 56.27%; in that of `COc1cccc(CN2CCC3(CC2)CCN(c2ncc(F)cn2)C3)c1.O=C(O)C(F)(F)F`, -115%. Still for that read-out and setting: in the case of `Cc1cc(N2CCC(c3ncc[nH]3)CC2)cc(C)n1` it was -30.44%. As to `COC(=O)C1CN(Cc2nc(-c3ccccc3)cs2)C[C@@H](C)O1` (some centres not stated), the “Percent Effect” value is given as -63.3%.

For `Clc1cc(CN2CCCC(Cn3cncn3)C2)c2ncccc2c1` (configuration not stated), the “Percent Effect” value is 36.9%. Still for that read-out and setting: to `O=C(c1ccc2[nH]c(=O)[nH]c2c1)N1CCC(Nc2cccnn2)CC1` belongs -46.87%; to `Cc1cc(Cl)ccc1S(=O)(=O)NCC(C)N1CCN(C)CC1` (configuration not stated), 73.33%; to `CCN1CCC2(CC1)CC(CC(=O)N(C)C)c1ccc(F)cc12` (configuration not stated), -67.07%. In the case of `CCC(C)N(Cc1c[nH]c(C)n1)Cc1ccccc1Cl` (configuration not stated), the “Percent Effect” value is listed as 47.84%. On to `CC(C)Oc1ncccc1CNC(=O)C1CCCN(C(=O)C2CC2)C1` (configuration not stated), for which the “Percent Effect” value is reported as -154.7%.

With `COc1cccc(CNCCc2cccc(C(N)=O)c2)c1`, the “Percent Effect” value is given as -12.09%. On the same count and under the same terms, to `CC(C(=O)NCC1CCCCC1)S(=O)(=O)Cc1csc(-c2cccs2)n1` (configuration not stated) belongs -110.5%; to `CN(C)c1cc(CNCc2ccc(N3CCOCC3)cc2)ccn1`, -42.2%. Same read-out and setting: to `CC(C)S(=O)(=O)CCN1CCN(C(C#N)c2ccccc2)CC1` (configuration not stated) belongs -69.53%. Take `O=C(c1ccc2c(c1)OCO2)N1CCCSCC1CN1CCCC1` (configuration not stated): the “Percent Effect” value worked out at -7.883%. Same read-out and setting: to `OC(CNc1ccncn1)CN1CCCCCC1` (configuration not stated) belongs -2.039%; to `CCOCC1c2c(ncn2C)CCN1C(=O)c1cnc(C)cn1.O=C(O)C(F)(F)F` (configuration not stated), -51.51%; to `CC(C)c1nn(C)c(N(C)C)c1CNC1CCOc2ccccc21` (configuration not stated), -13.52%.
